SMILES strings stand for the structures. Records with an inconclusive call do not appear. A number with no mark means an inactive call. Activity calls are given as the source filed them. The call rests on the fitted dose curve; tested in HEK293 reporter line.

Here are results for 39 compounds from PubChem BioAssay (NCATS).
Further: nearly all actives have a fitted effect of over 80% in size.
On the % scale 0 is the no-effect control and ±100 the full control effect; potency means the concentration at half of the fitted maximal effect.

The nature of one experiment: qHTS for Inhibitors of the Functional Ribonucleoprotein Complex (vRNP) of Lassa (LASV) Arenavirus: Viability assay - alamar blue signal for LASV Primary Screen (AID 1347083). To be noted: cell viability, alamar blue fluorescence (LASV minigenome counter-screen); series mostly up to 57.5 µM; activity change, negative = reduced viability: at the top concentration. (In general: qHTS replaces the single test concentration by a dilution series.)
As to `COCC1(CO)C(=O)C2CCN1CC2` (centres undefined), the “activity change, negative = reduced viability” value was -10%.
Same read-out and setting: to `O=S(=O)(CC1CS1)c1ccc(Oc2ccccc2)cc1` (centres undefined) belongs -7.18%.
Take `Clc1ccc2ncc(-c3cccc(NC4CNC4)n3)n2c1`: the Potency is 21.7 µM (active).
Regarding `CCCCCCCCc1ccc(O)cc1`, the “activity change, negative = reduced viability” value was -14.7% [at 115 µM].
For `CCn1c(-c2nonc2N)nc2cnc(Oc3cccc(NC(=O)c4ccc(OCCN5CCOCC5)cc4)c3)cc21`, the Potency was 12.2 µM (active).
As for `COc1cc(Nc2ncc(F)c(Nc3ccc4c(n3)NC(=O)C(C)(C)O4)n2)cc(OC)c1OC`, the “activity change, negative = reduced viability” value was -35.3%.
On the same count and under the same terms, to `COc1ccc(CC2NCCc3cc(OC)c(OC)cc32)cc1OC` (centres undefined) belongs -9.44%.
Regarding `COc1cc2c(cc1OC)[C@@H]1C(=O)c3ccc4c(c3O[C@@H]1CO2)C=CC(C)(C)O4`, the Potency is 1.93 µM (active).
Same read-out and setting: to `COC1=C[C@@H]2[C@@H]3Cc4ccc(OC)c(O)c4[C@]2(CCN3C)CC1=O` belongs 19.3 µM (active); to `CC(C)C[C@H](NC(=O)CNC(=O)c1cc(Cl)ccc1Cl)B(O)O`, 1.53 µM (active).
With `CC(C)Oc1cccc(NC(=O)c2ccccc2C(F)(F)F)c1`, the “activity change, negative = reduced viability” value was -14.8% [at 115 µM].
As for `CCN1CCN(C(=O)Cc2ccc(Nc3ncc(F)c(Nc4ccc(C(=O)Nc5ccccc5Cl)cc4)n3)cc2)CC1`, the Potency was 4.32 µM (active).
Take `CC(=O)N(C)c1cccc(-c2ccnc3c(C(=O)c4cccs4)cnn23)c1`: the “activity change, negative = reduced viability” value is -2.14%.
On the same count and under the same terms, to `O=C(N[C@@H](COc1ccc2[nH]c(=O)[nH]c2c1)c1ccccc1)c1cccn(Cc2ccc(F)c(F)c2)c1=O` belongs -1.86%.
With `COC(=O)[C@]12CCC(C)(C)C[C@@H]1[C@@H]1C(=O)C=C3[C@@]4(C)C=C(C#N)C(=O)C(C)(C)[C@@H]4CC[C@@]3(C)[C@]1(C)CC2`, the Potency is 3.43 µM (active).
Turning to `CCCN(CCC)c1c([N+](=O)[O-])cc(S(N)(=O)=O)cc1[N+](=O)[O-]`, the “activity change, negative = reduced viability” value was -31% [at 115 µM].
For the compound `O=c1cccc2n1CC1CNC[C@H]2C1`, the Potency is 27.3 µM (active).
For the compound `O=C(O)c1ccc(-c2cc3cccnc3c(-c3ccc4nonc4c3)n2)cc1`, the “activity change, negative = reduced viability” value is -34.7%.
Take `CN(C)c1ccc(Nc2nc(N)n(C(=O)c3c(F)cccc3F)n2)cc1`: the Potency was 21.7 µM (active).
For the compound `O=[N+]([O-])c1cc([N+](=O)[O-])c2ccccc2c1`, the “activity change, negative = reduced viability” value was 14% [at 115 µM].
On the same count and under the same terms, to `O=[N+]([O-])c1c2ccccc2cc2ccccc12` belongs -12.6% [at 115 µM]; to `Nc1nc(-c2nn(Cc3ccccc3F)c3ncccc23)nc(N)c1N1CCOCC1`, -37.7%.
Consider `Cn1cc(-c2ccc3nnc(Sc4ccc5ncccc5c4)n3n2)cn1`, for which the “activity change, negative = reduced viability” value was 5%.
Take `Cc1ccccc1-n1c(Cn2cnc3c(N)ncnc32)nc2cccc(C)c2c1=O`: the Potency is 1.53 µM (active).
Consider `CC(=Cc1csc(C)n1)[C@@H]1C[C@H]2O[C@]2(C)CCC[C@H](C)[C@@H](O)[C@@H](C)C(=O)C(C)(C)[C@@H](O)CC(=O)O1`, for which the “activity change, negative = reduced viability” value was -95.2%.
For `Nc1cc(C(F)(F)F)c(-c2cc(N3CCOCC3)nc(N3CCOCC3)n2)cn1`, the Potency was 1.22 µM (active).
With `CC(C)[C@]12O[C@@H]1[C@@H]1O[C@]13[C@]1(O[C@H]1C[C@@H]1C4=C(CC[C@@]13C)C(=O)OC4)[C@H]2O`, the “activity change, negative = reduced viability” value was -122%.
On the same count and under the same terms, to `CCc1c(C(=O)C(N)=O)c2c(OCC(=O)O)cccc2n1Cc1ccccc1` belongs -3.47%.
With `CC[C@H](CO)Nc1nc(NCc2ccccc2)c2ncn(C(C)C)c2n1`, the Potency was 15.3 µM (active).
Regarding `O=C1CCC[C@@H]2[C@H]3CCCN4CCC[C@@H](CN12)[C@@H]34`, the “activity change, negative = reduced viability” value was 2.11%.
With `N#CCNC(=O)c1ccc(-c2ccnc(Nc3ccc(N4CCOCC4)cc3)n2)cc1`, the Potency is 21.7 µM (active).
On the same count and under the same terms, to `CC(=O)O[C@@]12CO[C@H]1C[C@H](O)[C@@]1(C)C(=O)[C@H](O)C3=C(C)[C@@H](O)C[C@@](O)([C@@H](OC(=O)c4ccccc4)[C@@H]21)C3(C)C` belongs 13.7 µM (active).
`CC(=Cc1csc(C)n1)[C@@H]1C[C@H]2O[C@@H]2CCC[C@H](C)[C@@H](O)[C@@H](C)C(=O)C(C)(C)[C@@H](O)CC(=O)O1`: the “activity change, negative = reduced viability” value is -120%.
Regarding `CCCCCC[C@H]1C(=O)O[C@H](C)[C@H](NC(=O)c2cccc(NC=O)c2O)C(=O)O[C@@H](C)[C@@H]1OC(=O)CC(C)C`, the Potency is 4.32 µM (active).
Regarding `CC(=O)Nc1sc2c(c1-c1nc3ccccc3s1)CNC2`, the Potency was 0.0054 µM (active).
Same read-out and setting: to `O=C1C=CC[C@@H]2[C@H]3CCCN4CCC[C@@H](CN12)[C@@H]34` belongs “inactive”.
Regarding `c1cc2ccc3cccc4ccc(c1)c2c34`, the “activity change, negative = reduced viability” value was 15.8% [at 115 µM].
On to `CC[C@H]1C=CC=CC[C@@H](C)[C@H](O)[C@@](C)(O)C(=O)[C@@H](C)[C@H](O)[C@@H](C)C(=O)[C@@H](C)[C@H](O)[C@@H](C)C=CC(=O)O[C@@H]2[C@@H](C)[C@H](CC1)O[C@]1(CC[C@H](C)[C@H](C[C@@H](C)O)O1)[C@H]2C`, for which the Potency is 0.0863 µM (active).
Still for that read-out and setting: to `C[C@H]1CCCC=CC2C[C@H](O)C[C@@H]2[C@H](O)C=CC(=O)O1` (some centres undefined) belongs 0.0243 µM (active).

The nature of a further experiment: qHTS for Inhibitors of the Functional Ribonucleoprotein Complex (vRNP) of Lymphocytic Choriomeningitis Arenaviruses (LCMV): Viability assay - alamar blue signal for LCMV Primary Screen (AID 1347085). To be noted: alamar blue viability counter-screen, LCMV vRNP screen cells; series mostly up to 57.5 µM; activity change, negative = lower viability: at the top concentration.
As to `COCC1(CO)C(=O)C2CCN1CC2` (centres undefined), the Potency is 12.2 µM (active).
`O=S(=O)(CC1CS1)c1ccc(Oc2ccccc2)cc1` (centres undefined): the “activity change, negative = lower viability” value is 10.1%.
On the same count and under the same terms, to `CCCCCCCCc1ccc(O)cc1` belongs 22.2% [at 115 µM].
On to `COC1=C[C@@H]2[C@@H]3Cc4ccc(OC)c(O)c4[C@]2(CCN3C)CC1=O`, for which the Potency was 21.7 µM (active).
Consider `CC(C)Oc1cccc(NC(=O)c2ccccc2C(F)(F)F)c1`, for which the “activity change, negative = lower viability” value is -12.9% [at 115 µM].
For the compound `CCN1CCN(C(=O)Cc2ccc(Nc3ncc(F)c(Nc4ccc(C(=O)Nc5ccccc5Cl)cc4)n3)cc2)CC1`, the Potency was 6.85 µM (active).
With `O=C(N[C@@H](COc1ccc2[nH]c(=O)[nH]c2c1)c1ccccc1)c1cccn(Cc2ccc(F)c(F)c2)c1=O`, the “activity change, negative = lower viability” value is -3.38%.
Consider `CCCN(CCC)c1c([N+](=O)[O-])cc(S(N)(=O)=O)cc1[N+](=O)[O-]`, for which the “activity change, negative = lower viability” value is -32.2% [at 115 µM].
Turning to `O=[N+]([O-])c1c2ccccc2cc2ccccc12`, the “activity change, negative = lower viability” value is -14% [at 115 µM].
As to `Cc1ccccc1-n1c(Cn2cnc3c(N)ncnc32)nc2cccc(C)c2c1=O`, the Potency was 1.93 µM (active).
Take `CC(=Cc1csc(C)n1)[C@@H]1C[C@H]2O[C@]2(C)CCC[C@H](C)[C@@H](O)[C@@H](C)C(=O)C(C)(C)[C@@H](O)CC(=O)O1`: the “activity change, negative = lower viability” value is -109%.
On the same count and under the same terms, to `CC(C)[C@]12O[C@@H]1[C@@H]1O[C@]13[C@]1(O[C@H]1C[C@@H]1C4=C(CC[C@@]13C)C(=O)OC4)[C@H]2O` belongs -130%.
As to `CCc1c(C(=O)C(N)=O)c2c(OCC(=O)O)cccc2n1Cc1ccccc1`, the “activity change, negative = lower viability” value was -38.8%.
Still for that read-out and setting: to `O=C1CCC[C@@H]2[C@H]3CCCN4CCC[C@@H](CN12)[C@@H]34` belongs -4.07%.
Regarding `CC(=O)O[C@@]12CO[C@H]1C[C@H](O)[C@@]1(C)C(=O)[C@H](O)C3=C(C)[C@@H](O)C[C@@](O)([C@@H](OC(=O)c4ccccc4)[C@@H]21)C3(C)C`, the Potency was 21.7 µM (active).
With `CC(=Cc1csc(C)n1)[C@@H]1C[C@H]2O[C@@H]2CCC[C@H](C)[C@@H](O)[C@@H](C)C(=O)C(C)(C)[C@@H](O)CC(=O)O1`, the “activity change, negative = lower viability” value was -107%.
For the compound `CCCCCC[C@H]1C(=O)O[C@H](C)[C@H](NC(=O)c2cccc(NC=O)c2O)C(=O)O[C@@H](C)[C@@H]1OC(=O)CC(C)C`, the Potency is 4.85 µM (active).
Take `O=C1C=CC[C@@H]2[C@H]3CCCN4CCC[C@@H](CN12)[C@@H]34`: the Potency result was “inactive”.
On to `CC[C@H]1C=CC=CC[C@@H](C)[C@H](O)[C@@](C)(O)C(=O)[C@@H](C)[C@H](O)[C@@H](C)C(=O)[C@@H](C)[C@H](O)[C@@H](C)C=CC(=O)O[C@@H]2[C@@H](C)[C@H](CC1)O[C@]1(CC[C@H](C)[C@H](C[C@@H](C)O)O1)[C@H]2C`, for which the Potency was 0.0968 µM (active).
For `C[C@H]1CCCC=CC2C[C@H](O)C[C@@H]2[C@H](O)C=CC(=O)O1` (some centres undefined), the Potency is 0.0193 µM (active).
